Screening data as filed in PubChem.
CHO-K1 Ca ag: M1 agonist counterscreen hit in parental CHO-K1 cells; Fluo-8 calcium fluorescence; scaled to maximal ATP response, vehicle zero; activation, % at 3 µM; 360,000 tested, 0.48% active; AID 602248; in the data active means activation above about 15%;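 further: untransfected CHO-K1 host cells lacking M1 receptor as counterscreen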
CHRM1 antagonist: antagonists of human M1 muscarinic receptor; P11229; CHO-K1 hM1, Fluo-8 calcium fluorescence, ACh EC80 antagonist; inhibition, % at 3 µM; 360,000 tested, 1.3% active; AID 588852;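 active means percent inhibition above its own plate's cutoff, namely the mean of that plate's compound wells plus 3 SD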;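 further: peak over basal fluorescence ratio during 140 s after agonist addition; 0% = ACh EC80 plus DMSO and 100% = DMSO alone without agonist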
Target sequence (P11229 whole entry, looked up): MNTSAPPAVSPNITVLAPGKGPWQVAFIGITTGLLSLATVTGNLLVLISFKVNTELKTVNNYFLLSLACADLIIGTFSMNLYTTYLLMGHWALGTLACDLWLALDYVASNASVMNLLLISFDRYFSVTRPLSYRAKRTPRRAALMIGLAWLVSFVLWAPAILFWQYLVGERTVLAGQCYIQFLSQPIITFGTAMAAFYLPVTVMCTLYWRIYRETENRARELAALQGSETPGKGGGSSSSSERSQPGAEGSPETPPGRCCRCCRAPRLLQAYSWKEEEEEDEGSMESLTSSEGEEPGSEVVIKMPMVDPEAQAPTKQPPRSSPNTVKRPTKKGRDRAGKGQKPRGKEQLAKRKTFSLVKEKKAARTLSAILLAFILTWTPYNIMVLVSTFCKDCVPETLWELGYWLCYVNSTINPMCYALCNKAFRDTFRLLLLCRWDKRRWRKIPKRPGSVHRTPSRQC
M1 PAM: potentiates human M1 receptor response to acetylcholine; activation, % at 3 µM; CHO-K1 hM1, Fluo-8 calcium fluorescence, ACh EC20; 0% = ACh EC20, 100% = maximal ACh; AID 588819; 360,000 tested, 0.088% active; in the data active means activation above about 19%, passing the limit was not always enough
CHRM1 agonist: activates human CHRM1 receptor; P11229; CHO-K1 hM1, Fluo-8 calcium fluorescence, agonist mode; 0% DMSO, 100% acetylcholine EC100; activation, % at 3 µM; 360,000 tested, 0.33% active;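 active means activation above the run's mean compound activation plus 3 SD, cut at about 16% in these data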;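 further: peak over basal fluorescence ratio within a 140 s kinetic read after compound addition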
M1 PAM parental: M1 PAM counterscreen hit in parental CHO-K1 cells. ATP EC20, Fluo-8 calcium fluorescence; 0% at ATP EC20, 100% at ATP max. activation, % at 3 µM. 360,000 tested, 0.02% active. AID 602247;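 active means activation above the run cutoff, the mean activation of all test compounds plus 3 SD, cut at about 40% in these data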;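 further: peak over basal fluorescence ratio in a 140 s read after ATP addition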
CHO-K1 Ca antag: counter-screen for M1 antagonists: effect in parental CHO-K1 cells; ATP-induced calcium, Fluo-8 fluorescence; inhibition, % at 3 µM; 360,000 tested, 0.6% active;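 active means inhibition above a per-plate cutoff, the plate's mean sample inhibition plus 3 SD, cut at about 24% in these data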;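 further: 0% = DMSO plus EC80 ATP and 100% = DMSO alone without ATP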
* marks the source's active call; other numbers are inactive results. Shown are actives, neighbours in structure and some others; about 2.3% of the full set was active somewhere.

SMILES | CHO-K1 Ca ag | CHRM1 antagonist | M1 PAM | CHRM1 agonist | M1 PAM parental | CHO-K1 Ca antag
Cc1cccc(C)c1NC(=O)CN(C)C(=O)CN1C(=O)NC(C)(C)C1=O | 0.6 | -13.9 | 6.3 | -2.9 | 14.6 | -18.2
CC(Oc1ccccc1F)C(=O)NNC(=O)C1CC(=O)N(c2ccc3c(c2)OCCO3)C1 (stereo not drawn) | -0.3 | 7.6 | -3.5 | -3.5 | -19.0 | 11.1
O=C(Nc1ccc2c(c1)OCCO2)c1cccc(Cl)c1Cl | 0.2 | -9.1 | 6.3 | -7.4 | -26.3 | 13.8
Cn1c(=O)[nH]c(=O)c2c1nc(N1CCCCC1)n2C/C=N/NC(=O)c1cc(Br)ccc1O | 26.0* | -1.8 | 0.6 | 7.2 | -9.3 | 5.1
CN1CCN(c2nc(-c3ccccc3)cc(C(F)(F)F)n2)CC1 | -0.1 | 43.1* | -18.8 | -3.8 | -2.2 | 7.4
O=C(N[C@@H]1CCC(=O)N(CC[C@H](Oc2ccccc2)c2ccccc2)CC1)OCc1ccccc1 | -0.3 | 4.0 | -2.8 | -7.3 | 9.8 | -8.8
Cc1ccc(NC(=O)c2cc([N+](=O)[O-])ccc2N2CCCC2)cc1 | 16.9* | 6.0 | -1.8 | -2.8 | 16.6 | 1.4
CCC1(C2=CCCCC2)C(=O)NC(=S)N=C1N (stereo not drawn) | 1.1 | -24.8 | 12.9 | -3.9 | 21.2 | -9.8
CCCCC[C@@H]1[C@@H]2C(=C(OCC)C[C@@H]3C(=O)N(c4ccccc4)C(=O)[C@H]23)[C@H](c2ccccc2)N1S(=O)(=O)c1ccc(C)cc1 | 0.0 | -4.7 | 5.1 | 5.2 | -0.6 | 24.7*
C=CCN(C(=O)CCC(=O)Nc1cc(C)on1)C(C(=O)NC1CCCC1)c1cccnc1 (stereo not drawn) | -0.4 | 5.6 | -1.8 | -2.3 | -6.8 | 23.8*
COc1ccc(N(CC(=O)N2CCN(Cc3ccccc3)CC2)S(C)(=O)=O)cc1OC | -0.1 | -21.6 | 13.9 | 0.2 | -6.6 | 14.7
O=C(CCC1CCCN(C(=O)c2ccoc2)C1)NCc1ccc(F)c(F)c1 (stereo not drawn) | 1.0 | 0.3 | 4.8 | -4.4 | 23.7 | -12.5
Cc1cc(SCC(=O)OCC(=O)N(C)C2CCS(=O)(=O)C2)c(C)cc1Br (stereo not drawn) | 15.8* | 2.9 | -2.1 | -2.1 | -20.5 | 1.8
CCCN1CCc2c(sc(NC(=S)NC(=O)c3ccccc3)c2C#N)C1 | 46.0* | 19.1 | -7.5 | 36.9* | -1.1 | 16.3
NC(=O)CCN1CCN(CCOC2Cc3cc(Cl)ccc3Sc3ccccc32)CC1 (stereo not drawn) | 4.2 | -2.3 | -7.9 | -10.6 | 11.7 | -5.5
COC(=O)c1ccc(CN2CCCC(CO)(Cc3ccc(F)cc3F)C2)cc1 (stereo not drawn) | 0.0 | 47.7* | -17.9 | 11.2 | -17.1 | 5.1
CCN(CC)C(=O)C1CCCN(C(=O)CCn2nnnc2CN2CCOCC2)C1 (stereo not drawn) | 0.5 | -13.6 | 9.3 | -3.2 | 0.2 | 0.5
Nc1nc(NCc2ccccc2)nc(NCc2ccccc2)c1[N+](=O)[O-] | -0.2 | -7.8 | 11.2 | -2.9 | 24.2 | -4.7
CCCCOc1ccc(C(O)(CCN2CCOCC2)c2ccccc2)cc1 (stereo not drawn) | 4.0 | 15.3 | -17.0 | -9.5 | 13.7 | -15.9
O=C1COc2ccc(S(=O)(=O)CCC(=O)N3CCN(c4cccc(C(F)(F)F)c4)CC3)cc2N1 | 17.0* | 31.9 | -8.9 | 2.7 | 7.1 | 17.2
Cc1ccc(S(=O)(=O)N/N=C\C=C\c2ccccc2)cc1 | -0.3 | -9.1 | 9.1 | 0.1 | -5.7 | 2.9
O=C(c1ccc2c3c(cccc13)CC2)C1CCCN(Cc2cccnc2)C1 (stereo not drawn) | 2.0 | -6.7 | -4.2 | -6.3 | 14.5 | -14.9
CCN1C(=O)c2ccccc2S(=O)c2ccc(C(=O)N3CCOCC3)cc21 (stereo not drawn) | 18.2* | 7.4 | -5.1 | -7.3 | 6.8 | -0.4
CCOC(=O)C1=C(CC)Nc2ccccc2N=C1NC(=O)c1cc(C)on1 | 5.1 | 12.1 | -9.2 | -3.8 | -12.3 | -7.9
Cn1c(=O)n(CCc2ccccc2)c(=O)c2c1nc1n2CCN1Cc1ccco1 | 2.6 | 31.9* | -7.0 | 0.2 | -24.5 | 15.5
SMILES | CHO-K1 Ca ag | CHRM1 antagonist | M1 PAM | CHRM1 agonist | M1 PAM parental | CHO-K1 Ca antag
CN1CC=C2C(C#N)=C(N)C(C#N)(C#N)C(CCc3ccccc3)C2C1 (stereo not drawn) | 2.2 | -2.3 | -4.3 | -1.3 | 22.1 | -4.4
CN1CCN(C(=O)CN(c2cccc(Cl)c2)S(=O)(=O)c2ccccc2)CC1 | 0.1 | 28.1* | -9.1 | -4.9 | 14.1 | -7.1
Cc1c(Br)c([N+](=O)[O-])nn1CC(=O)N1CCc2ccccc2C1 | 0.4 | 6.8 | -1.9 | -9.0 | 4.8 | 10.3
O=c1[nH]c(/C=C\c2cccc(F)c2)nc(O)c1[N+](=O)[O-] | 0.9 | -20.1 | 8.0 | 3.9 | 40.8* | -60.0
Nc1ccc2c(c1)C(=O)CCC2 | 1.0 | -16.4 | 8.2 | -1.1 | 13.5 | -1.7
CC(=NNc1nc2ccccc2o1)c1ncccn1 | 2.6 | 14.0 | -0.9 | -2.0 | -2.6 | 30.9*
CN(C)CCCNc1nc(N)c([N+](=O)[O-])c(NCc2ccccc2)n1 | 0.2 | 51.8* | -21.5 | -9.6 | 2.7 | 2.0
O=C(Cc1ccc(Cl)cc1)Nc1ccncc1 | 8.6 | -7.2 | 5.2 | -1.2 | -6.1 | 10.2
CC(C)(C)c1ccc(Cn2nnc3c(=O)[nH]c(C4CCCN(C(=O)c5cccs5)C4)nc32)cc1 (stereo not drawn) | 0.8 | -5.4 | 13.6 | 2.2 | 19.3 | -18.9
O=Cc1ccccc1OCCOc1ccccc1C=O | 6.5 | 82.3* | -34.1 | -14.2 | -4.0 | 4.3
CC1=NNC(=O)/C1=C\c1cn(-c2ccccc2)nc1-c1ccccc1 | 3.3 | 33.3* | -7.6 | 0.9 | 5.2 | 18.5
O=C(CCC(=O)N(CC(=O)NC1CCCC1)C1CCCCC1)Nc1ccccn1 | 0.1 | 3.2 | 3.7 | -6.3 | -14.4 | 26.8*
COc1ccc(OC)c(N(CCN2C(=O)c3ccccc3C2=O)C(=O)C2CCC(=O)C2C)c1 (stereo not drawn) | 0.1 | -14.1 | 3.6 | -1.3 | 6.7 | -7.8
C=CCOc1ccc(/C=C\c2nc(O)c([N+](=O)[O-])c(=O)[nH]2)cc1OC | 0.2 | -7.8 | 0.1 | -4.3 | 2.1 | -6.4
COc1ccc(-n2nc(C(=O)NCC(=O)Nc3cc(OC)c(OC)c(OC)c3)c3ccccc3c2=O)cc1 | 5.8 | 27.4* | -13.4 | -2.2 | -13.7 | 2.2
CCC(NC(=O)c1ccc2nc(Cc3ccc(OC)cc3)oc2c1)c1ccncc1 (stereo not drawn) | 15.4* | 29.9 | -14.1 | 4.6 | 0.2 | 1.3
O=S1(=O)NC(=NCC(c2ccco2)N2CCCCC2)c2ccccc21 (stereo not drawn) | 0.7 | 57.2* | -24.3 | -8.0 | 4.4 | -9.8
C[C@H]1CN=C(Nc2ccccc2)N1CCc1ccccc1 | 7.8 | 4.4 | 0.2 | -6.2 | 5.5 | 0.5
CN(C)c1nc2ccccc2n(C)c1=O | -0.5 | -5.5 | 0.9 | -1.7 | -15.2 | 23.8*
CCC(=O)c1cn(CC(=O)Nc2ccc(C)cc2)c2ccccc12 | 1.3 | -3.3 | 5.8 | -2.5 | 19.4 | -18.1
CCCN(CCC)CCCOC(=O)c1ccc(Cl)cc1Cl | 2.5 | 67.9* | -21.3 | -3.7 | 18.6 | -10.0
CCN(CC)c1ccc(C(=O)NNC(=O)CCNC(=O)c2ccccc2)cc1 | 0.7 | -10.6 | 11.9 | -2.5 | 22.0 | -6.9
